Bioassay records deposited in PubChem BioAssay by several laboratories.
CRFBP-R2 block: blocks CRF-induced signaling of the CRF-BP/CRF-R2 complex; inhibition, % at 11.8 µM; 350,000 compounds, 0.59% hits; HEK293 CRF-R2/CRF-BP, CRF-induced calcium fluorescence; AID 588475;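 active means inhibition of the ligand-induced calcium signal above about 50% at the single tested concentration, limit read from the data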
Myeloid diff 2: promotes myeloid progenitor differentiation; calls only at 10 µM; 360,000 compounds, 1% hits; ER-HoxA9 myeloid progenitors, lysozyme-GFP differentiation, flow cytometry;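 active means normalized GFP-positive differentiation at or above the plate's own cutoff, the solvent-only control mean plus 3 SD; inconclusive means no clear call, values can overlap the other calls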;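 further: cells exposed to compound for four days before flow analysis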
IDE inh: inhibitors of human insulin-degrading enzyme in cells. 320,000 compounds, 0.41% hits. HEK cells, FAbetaB cleavage, fluorescence polarization. AID 434962. inhibition, % at 5.59 µM. P14735;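 active means percent inhibition above the average of all tested compounds plus 3 SD, set per screening campaign, cut at about 16% in these data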;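 further: IDE supplied by intact live HEK cells; FP after avidin binding of uncleaved biotin substrate so inhibition keeps polarization high; 0% = DMSO wells and 100% = 60 µM reference IDE inhibitor Ii1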
Target sequence (P14735 whole entry, looked up): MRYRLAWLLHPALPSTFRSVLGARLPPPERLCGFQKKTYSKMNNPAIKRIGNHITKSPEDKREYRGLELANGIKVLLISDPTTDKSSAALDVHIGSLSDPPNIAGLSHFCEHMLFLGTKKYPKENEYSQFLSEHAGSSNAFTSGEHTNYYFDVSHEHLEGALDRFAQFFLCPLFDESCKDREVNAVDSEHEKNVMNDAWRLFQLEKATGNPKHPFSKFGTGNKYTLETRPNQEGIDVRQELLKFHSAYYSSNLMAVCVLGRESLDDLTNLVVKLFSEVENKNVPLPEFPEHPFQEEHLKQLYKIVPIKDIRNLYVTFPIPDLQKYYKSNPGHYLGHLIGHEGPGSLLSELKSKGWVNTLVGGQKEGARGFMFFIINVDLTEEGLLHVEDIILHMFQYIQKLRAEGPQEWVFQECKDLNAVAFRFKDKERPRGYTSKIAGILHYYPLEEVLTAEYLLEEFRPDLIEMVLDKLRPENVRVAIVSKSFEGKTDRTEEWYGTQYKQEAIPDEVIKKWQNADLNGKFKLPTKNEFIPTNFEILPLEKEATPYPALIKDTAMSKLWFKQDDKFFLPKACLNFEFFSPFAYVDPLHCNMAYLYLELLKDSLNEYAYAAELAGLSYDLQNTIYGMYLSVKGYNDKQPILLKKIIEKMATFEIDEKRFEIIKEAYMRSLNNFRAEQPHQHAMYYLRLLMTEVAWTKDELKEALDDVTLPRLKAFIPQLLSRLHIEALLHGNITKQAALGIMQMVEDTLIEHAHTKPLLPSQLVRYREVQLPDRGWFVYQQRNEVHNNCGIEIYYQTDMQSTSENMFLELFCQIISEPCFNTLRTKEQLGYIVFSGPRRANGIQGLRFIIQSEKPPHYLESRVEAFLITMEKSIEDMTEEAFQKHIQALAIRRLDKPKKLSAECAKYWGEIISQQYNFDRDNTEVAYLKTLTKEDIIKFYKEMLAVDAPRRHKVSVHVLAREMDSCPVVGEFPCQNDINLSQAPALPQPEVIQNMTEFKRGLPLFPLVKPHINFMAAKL
IDE act: boosts human insulin-degrading enzyme activity in HEK cells; P14735; FAbeta-B cleavage, fluorescence polarization; 0% vehicle, 100% cell-free pure enzyme wells; activation, % at 5.96 µM; 340,000 compounds, 0.073% hits;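 active means activation above the mean of all tested compounds plus 3 SD, set per screening campaign, cut at about 17% in these data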
CRFBP-R2 agonist: CRF-BP/CRF-R2 complex agonism; 350,000 compounds, 0.46% hits; HEK293 CRF-R2/CRF-BP, calcium dye fluorescence (FLIPR); percent of saturating CRF peptide response; AID 588473; activation, % at 13.2 µM;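 active means activation of at least 50%, plus an integration ratio under a set limit after plate pattern correction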;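 further: plate controls were neutral control wells without compound for no effect and CRF at EC100 for full effect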
TPT1 inhibitor: C. albicans TPT1 enzyme inhibition; inhibition, % at 5 µM; 300,000 compounds, 0.81% hits; recombinant caTPT1, FP RNA substrate dephosphorylation;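 active means inhibition above the mean of all tested compounds plus 3 SD, set per screening campaign, cut at about 24% in these data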;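 further: plate controls were DMSO alone for no effect and ferristatin control at 100 nM for full effect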
The depositor's hits bear a star; i = inactive; ? = inconclusive; . = not tested or not shown; + = active, no number. Most compounds without a hit are left out; they make up all but 2.6% or so of the library.

SMILES	CRFBP-R2 block	Myeloid diff 2	IDE inh	IDE act	CRFBP-R2 agonist	TPT1 inhibitor
COc1ccc(/C=C/c2onc(C)c2S(=O)(=O)N2CCC(C(=O)N3CCCCCC3)CC2)cc1	-8.2	i	-2.3	-0.2	4.7	-3.8
CCOC(=O)CN1C(=O)C2(OCCCO2)c2ccccc21	2.1	i	-5.5	7.0	0.4	-0.5
COc1ccc(S(=O)(=O)N2CC(C(=O)O)Oc3ccc(Cl)cc32)cc1 (centres undefined)	14.5	+	1.1	4.3	-1.4	1.0
Nc1ccc(N2CCCC2)c(S(=O)(=O)Nc2cccc(C(F)(F)F)c2)c1	-0.1	+	-3.0	0.9	0.0	.
Cc1ccc(NC(=O)CCc2nnc3ccc(NCc4ccco4)nn23)cc1F	-1.6	+	3.5	1.9	-0.5	4.6
O=C(Nc1c[nH]c(=O)[nH]c1=O)c1ccccc1Cl	7.1	i	.	2.3	-1.2	.
COCCN(C(=O)COC(=O)/C=C/c1ccc2c(c1)OCO2)c1c(N)n(Cc2ccccc2)c(=O)[nH]c1=O	4.1	i	-3.3	1.0	0.3	1.0
CN(CCOc1ccccc1)CC(=O)Nc1ccc(Br)cc1F	-16.5	i	1.7	0.8	-0.8	2.0
CCOc1ccc(N=c2scc(-c3ccccc3)n2CCO)cc1	1.9	i	2.5	-2.2	-2.7	-2.3
NS(=O)(=O)c1ccc(NC(=O)C2(c3ccccc3)CCCC2)cc1	-4.4	i	0.9	-3.1	0.8	-2.2
Cc1cccc(C)c1NC(=O)C(C1CC1)n1c(-c2ccc(C(F)(F)F)cc2)nc2ccccc21 (centres undefined)	.	i	.	.	.	.
COc1cc(/C=N/Nc2ccc(Cl)c(C(=O)O)c2)ccc1OC(=O)c1cccs1	10.5	i	4.6	1.3	0.8	-1.5
O=C(Nc1ccccc1N1CCCCC1)C1CCN(C(=O)c2ccc(Cl)cc2)CC1	100.0*	i	-1.1	-1.2	2.6	-0.4
CC(C)N1CCc2c(sc(NC(=O)CCc3ccccc3)c2C(N)=O)C1	-70.5	i	8.6	-5.0	62.4*	1.9
COc1ccccc1Cc1c(-c2ccc(C#N)cc2)nc2c3ccccc3ccn12	.	i	.	.	.	.
Cc1cc(S(=O)(=O)N2CCCCC2CCNC(=O)C(=O)NC2CC2)ccc1F (centres undefined)	5.2	i	-1.4	1.5	-2.1	0.3
COc1ccc(S(=O)(=O)N(C)CC(=O)NCc2ccco2)cc1Cl	-17.6	+	-3.8	4.5	0.8	-1.3
Cc1ccc(N=Cc2cc(Br)cc(Cl)c2O)cc1	-3.2	i	1.4	-5.1	11.2	-8.9
COc1ccc(-c2c(C(=O)c3ccccc3)[nH]c(N)c2C(=O)NCc2ccccc2)cc1OC	.	i	.	.	.	.
COC(=O)c1ccc(NC(=O)c2cc(-c3ccncc3)nc3ccccc23)cc1	1.8	i	2.8	2.7	-0.2	.
Cc1cccc(N2CC(O)(c3cccs3)[N+]3=C2CCCC3)c1 (centres undefined)	94.5*	i	2.6	4.9	1.6	-1.8
COc1cccc(C2C3CN(C)CC=C3C(C#N)=C(N)C2(C#N)C#N)c1OC (centres undefined)	-8.1	i	0.8	0.2	72.0*	-24.3
NC(=O)CC(NC(=O)c1ccccc1)c1ccc(NCc2ccccc2)c([N+](=O)[O-])c1 (centres undefined)	15.1	i	-1.6	3.5	-3.0	-2.5
CCOC(=O)C1Nc2ccc(C(F)(F)F)cc2C2c3ccccc3CC12 (centres undefined)	-7.7	i	-5.8	-5.4	5.8	-5.6
CC1(C(=O)NC(=S)NNC(=O)c2ccncc2)CCCCC1	33.1	i	3.7	-3.2	80.8*	-1.5
SMILES	CRFBP-R2 block	Myeloid diff 2	IDE inh	IDE act	CRFBP-R2 agonist	TPT1 inhibitor
Brc1ccc(-n2cnc(-c3ccccc3)c2)cc1	-9.5	i	1.8	-1.7	0.1	-2.1
CN(Cc1ccccc1)C(=O)c1cccc(NC(=O)Cc2ccc(NC(=O)C3CCCN(C(=O)CCc4ccccc4)C3)cc2)c1 (centres undefined)	57.1*	i	.	4.1	4.3	.
COc1ccc(NC(=O)CSc2n[nH]c(-c3ccco3)n2)cc1	1.1	+	3.6	-3.2	-1.3	0.2
Cc1nc2nc(-c3ccco3)[nH]n2c(=O)c1Cc1ccccc1	3.4	i	9.4	3.9	2.4	-5.8
COc1ccc(C2=NN(C(=O)c3ccco3)C(c3ccco3)C2)cc1OC (centres undefined)	0.8	i	-8.9	0.3	-0.5	0.1
COc1ccc(C2=NN(C(=O)CSc3nc4ncc(Cl)cc4[nH]3)C(c3ccco3)C2)cc1 (centres undefined)	-10.6	i	-1.0	1.5	29.9	8.8
COc1ccc(/C=C2\SC(=S)N(CC(=O)N3CCN(C)CC3)C2=O)cc1	5.3	i	-5.8	.	-0.1	2.0
CC(NCCCOc1cccc2ccccc12)c1ccccc1 (centres undefined)	-12.5	i	-2.4	6.5	-0.3	-2.9
COc1ccc(C(=O)NCC(=O)N2CCN(C(=O)c3ccco3)CC2)cc1	-286.5	i	-1.7	0.7	316.4*	-2.7
CC(C)C(OC(=O)c1nsc(Cl)c1Cl)C(=O)NCC1CCCO1 (centres undefined)	-5.7	i	0.0	-2.2	-1.1	-7.1
CCOc1ccccc1NC(=O)Nc1ccc2c(c1)CCC2	-0.5	+	-0.6	4.5	-0.7	0.8
COC(=O)c1ccc(NC(=O)C2CCN(C(=O)c3cc(OC)c(OC)c(OC)c3)CC2)cc1	26.1	i	-2.9	-1.6	-3.0	2.1
Fc1ccc2[nH]c3c(N4CCN(C5CCCCC5)CC4)ncnc3c2c1	.	.	19.7*	.	.	0.4
CCCCSCc1ccc(C(=O)O)o1	1.7	+	5.0	-0.7	-0.1	-3.3
Cc1ccccc1-c1n[nH]c(=S)n1/N=C/c1c(C)nn(-c2ccccc2)c1C	71.3*	i	8.4	6.9	-0.6	3.3
O=C(c1cccc([N+](=O)[O-])c1)N1CCN(c2cccc(Cl)c2)CC1	18.0	+	1.0	3.3	-2.1	-0.6
COc1ccc(NC(=O)CN(c2c(C)cccc2C)S(C)(=O)=O)cc1	-1.2	i	0.7	-0.8	0.0	2.0
